Screens from PubChem BioAssay.
Compounds with a hit are over-represented: about 19% of the library has one in this group of screens.
IL-1B inflam inh: inhibitors of inflammasome signaling (IL-1 beta secretion). 4.7% of 360,000 active. activity change, % at 57.5 µM. THP-1 LPS/ATP IL-1B secretion, AlphaLISA, 16 h; stronger effect = lower value; in the data active = activity change below about -50%; inconclusive = mostly about -30% to -49%
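Secreted IL-1B measured by AlphaLISA bead assay after 16 h compound exposure of THP-1 cells; compounds (final up to 57.5 uM) added 1 h before LPS (250 ng/mL) and ATP (1.25 mM) stimulation; lower signal means less secretion.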
HT1080 IDH1KD tx: kills HT-1080 cells with IDH1 knockdown. Potency, µM (doses to about 46.1 µM), for the others: at the top dose activity, negative = toxicity, hits mostly cytotoxic. 2% of 360,000 active. HT-1080 IDH1 knockdown viability, ATP luminescence, 48 h;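 note: potency is the fitted concentration of half-maximal effect; 0% = DMSO wells and -100% = cell-free medium wells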
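IDH1KD HT-1080 cells, 750/well, RPMI + 5% FBS; compound pinned after 2 h settling; 48 h, 37 °C; CellTiter-Glo luminescence; % activity normalised to DMSO and no-cell wells; curves fitted, classed by r2 and efficacy.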
TDP1 cell noCPT: qHTS for Inhibitors of human tyrosyl-DNA phosphodiesterase 1 (TDP1): qHTS in cells in absence of CPT; DT40 Tdp1-/- hTDP1 cells, no CPT, ATP luminescence, 48 h; Potency, µM (series often up to 46.2 µM), for the others: at the highest dose activity change, negative = growth inhibition, actives largely listed as inhibitors; 15% of 420,000 active; AID 686978, 2013; note: potency is the fitted concentration of half-maximal effect; nearly all actives have a fitted effect of over 55% in size
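Growth of hTDP1-complemented DT40 Tdp1-knockout cells is measured by ATP luminescence after at least 48 hr compound exposure at 37 °C, with DMSO substituting for the 20 nM CPT used in the parallel screen.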
TDP1 cell CPT: DT40-hTDP1 cell growth loss with CPT; chicken DT40 Tdp1-/-;hTDP1 cells + 20 nM CPT, ATP luminescence, 48 h; Potency, µM (top dose mostly 46.2 µM), for the others: at the highest dose activity change, negative = growth inhibition, usual class: inhibitors; 12% of 420,000 active; note: potency is the fitted concentration of half-maximal effect; nearly all actives have a fitted effect of over 55% in size
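Chicken DT40 Tdp1-/- cells stably complemented with human TDP1 were seeded at 400 cells/well in medium containing 20 nM camptothecin, exposed to pin-transferred compounds, and grown at 37 °C for at least 48 hr. Viability was read as ATP luminescence.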
HT1080-NT tox: kills 2HG-producing HT-1080-NT fibrosarcoma cells; HT-1080-NT fibrosarcoma viability, CellTiter-Glo ATP luminescence, 48 h; Potency, µM (doses to about 46.1 µM), without a hit: top-dose activity, negative = less viability, hits mostly cytotoxic; 1.6% of 360,000 active;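 note: NT is the 2HG producing partner of a matched IDH1 knockdown line; potency is the fitted concentration of half-maximal effect; 0% = DMSO-treated cells and -100% = media-only wells without cells; nearly all actives have a fitted effect of over 55% in size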
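Read-out is CellTiter-Glo luminescence after 10 minutes at room temperature, following 48 hours' compound treatment of HT-1080-NT cells (750 cells/well, RPMI, 5% FBS, 37 degrees C).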
* = called active by the depositor; ? = inconclusive; · = no result given; [ ] = another dose, or the depositor's remark. Unless noted, calls come from the whole dose curve; as a rule, active = well fitted curve in the direction sought with a large enough effect; inconclusive = small, poorly fitted or top-dose-only effect, or another doubt; inactive = no such curve, though single readings can be large; an effect the other way counts as inactive or inconclusive. Unless noted, % is set by controls: 0 for no effect and ±100 for the full control effect.

SMILES	IL-1B inflam inh	HT1080 IDH1KD tx	TDP1 cell noCPT	TDP1 cell CPT	HT1080-NT tox
CCCS(=O)(=O)c1c(S(=O)(=O)CCC)c2c(N)cccn2c1C(=O)c1ccc(OC)cc1	-16	-20%	-18%	-23%	-16%
O=C(Nc1sc2c(c1C(=O)NCc1ccccc1)CCCC2)c1cc(=O)c2ccccc2o1	·	·	?	-1%	·
CCOc1ccc(S(=O)(=O)NC(Cc2cnc[nH]2)C(=O)O)cc1 (configuration not stated)	4	9%	2%	1%	17%
COC(=O)N1CCC2(CCCN(Cc3ccccc3)C2)CC1	·	·	-12%	19%	·
COc1ccc(-c2c([C@H]3[C@@H]4C=CCC[C@@]4(C)C(=O)N3Cc3ccccc3)ccc3ccccc23)cc1OC	-22	?	?	?	?
Cn1c2c(c(=O)[nH]c1=O)C(c1ccc(O)cc1)C1=C(N2)c2ccccc2C1=O (configuration not stated)	?	-27%	23µM*	10µM*	-6%
O=C(O)COc1ccc(NC(=O)c2ccc3c(c2)C(=O)N(Cc2ccccc2)C3=O)cc1	6	0%	2%	-11%	1%
Cc1ccc(CNC(=O)C(=O)NCC2OCCN2S(=O)(=O)c2ccc3c(c2)OCCO3)cc1 (configuration not stated)	-5	-2%	-22%	26µM*	0%
COc1ccccc1CNC(=O)c1ccc2c(c1)sc1nc(-c3ccc(F)cc3)cn12	·	·	8.2µM*	7.3µM*	·
CC(NC(=O)c1ccccc1)c1nc2ccccc2n1Cc1ccc(Cl)cc1 (configuration not stated)	·	·	-26%	-20%	·
COc1ccccc1NC(=O)c1ncoc1-c1ccco1	·	·	0%	-11%	·
CCOC(=O)c1sc2ncn(CC(=O)Nc3cc(C)cc(C)c3)c(=O)c2c1C	·	·	-11%	3%	·
O=C(Nc1ccccc1)Nc1cccc(Cl)c1	?	?	11µM*	14µM*	?
CC(=O)/C(=N/Nc1ccccc1)Sc1nnc(CCc2ccccc2)n1-c1ccccc1	-76*	-3%	18µM*	12µM*	-4%
Cc1cccc(N2CCN(CCCNC(=O)c3nnc(Cc4c(F)cccc4Cl)o3)CC2C)c1 (configuration not stated)	·	·	?	23µM*	·
CCOc1ccc(S(=O)(=O)NCc2ccccn2)c(C)c1C	48	7%	-18%	23µM*	2%
Cc1ccc(C(=O)NCC(=O)N2CCN(c3ccccc3O)CC2)s1	-17	1%	2.9µM*	-3%	-5%
Cc1ccc(CC(=O)CCc2ccccc2)cc1	1	11%	-9%	-14%	14%
CN=c1scc(-c2cccs2)n1/N=C/c1ccc(O)c(O)c1O	-2	?	5.8µM*	12µM*	-28%
CNC(=S)N1N=C(c2ccc(C)cc2)CC1c1ccc(OC)c(OC)c1 (configuration not stated)	-16	-6%	15µM*	?	-6%
Cn1c(=O)cc(Nc2ccccc2)[nH]c1=O	28	0%	-18%	-16%	13%
COc1cccc(C(c2nnnn2-c2c(C)cccc2C)N2CCN(C/C=C/c3ccccc3)CC2)c1OC (configuration not stated)	0	?	?	?	?
COc1ccc(-n2c(SCC(=O)Nc3cc(C(=O)O)ccc3C)nc3ccccc3c2=O)cc1Cl	-7	-1%	?	?	0%
CC1CCN(c2ccc(NC(=O)c3ccccc3[N+](=O)[O-])cc2)CC1	-13	3%	-36%	-13%	16%
COC(=O)[C@]12CCCCC=C1N(Cc1ccc(Cl)cc1Cl)C(=O)[C@H](CC(=O)NCC1CCCCC1)C2	0	?	18µM*	?	?
SMILES	IL-1B inflam inh	HT1080 IDH1KD tx	TDP1 cell noCPT	TDP1 cell CPT	HT1080-NT tox
COc1ccc(N2CCN(C(=O)COC(=O)c3ccccc3OCc3ccc(F)cc3)CC2)cc1	13	-3%	?	?	1%
CCOC(=O)c1ccc(N2CCN(c3cc(Cl)ccc3C)CC2)c(NC(=O)Nc2ccc(OCC)cc2)c1	·	·	13µM*	?	·
Cc1ccc(C(C(=O)NC2CCCCC2)N(C(=O)Cc2c[nH]c3ccccc23)c2ccccc2C)o1 (configuration not stated)	21	23µM*	21µM*	26µM*	15µM*
CC(C)(C)C(=O)NC1CC2CCCC(C1)N2C(=O)Nc1ccccc1 (configuration not stated)	-9	11%	11%	5%	2%
O=C1N[C@H](Cc2ccccc2)COC(=O)[C@H](Cc2ccc(F)cc2)C/C=C\C[C@@H]1CC(=O)N(CCO)Cc1ccccc1	?	?	16µM*	?	?
CC(Nc1nc(N2CCNCC2)nc2ccccc12)c1ccccc1 (configuration not stated)	-104*	15µM*	5.2µM*	4.1µM*	?
COC(=O)CCc1sc(NC2CCCCC2)nc1-c1ccc(OC)cc1	18	-3%	18µM*	21µM*	-10%
COc1ccc(CNC(c2ccccc2)c2ccc(Cl)cc2)cc1 (configuration not stated)	31	-26%	16µM*	?	-26%
Cn1ncc(Cl)c1C(=O)N1CCN(c2cccc(Cl)c2)CC1	-13	5%	?	?	3%
CCOC(=O)c1c(C)n(C)c2ccc(O)c(CN(C)C)c12	-53*	-14%	18µM*	21µM*	-17%
CC1CCCCN1CCCNC(=O)c1ccc(NC(=O)C2=CSCCO2)cc1 (configuration not stated)	-5	4%	-6%	3%	1%
c1ccc(-c2cn3nc(-c4ccccc4)c(-c4ccccc4)nc3n2)cc1	-55*	9%	?	?	14%
Cc1cnc(=O)[nH]c1SCc1ccccc1F	-16	0%	-3%	-3%	-6%
O=C(Cn1ncc2c([nH]c3ccccc32)c1=O)Nc1cc(F)ccc1F	·	·	-17%	4%	·
O=C(CCSCc1cccc(F)c1)NCCc1ccccc1	1	11%	-12%	2%	4%
COCCNC(=O)Cn1nc(-c2ccc(Cl)cc2)c2ccccc2c1=O	-21	-3%	-11%	0%	-2%
COc1ccc(NC(=O)c2cc3c(COC(C)=O)cnc(C)c3oc2=Nc2cccc(C(=O)O)c2)c(OC)c1	19	9%	26µM*	-23%	9%
CCC(=O)c1ccc(OCC(=O)Nc2nn3cnnc3s2)cc1	61	-2%	-7%	-20%	-4%
